Data as given in PubChem BioAssay (Tox21).
Values joined by “and” are separate entries in the source; they are usually repeats but may differ in a detail not shown here. Equal values may be shown once. Inconclusive results are not listed. Active and inactive are the calls of the source. Unless noted, the call rests on the fitted dose curve.

Experiments:
[1] = Nuclear factor erythroid 2-related factor 2/antioxidant responsive element (Nrf2/ARE) small molecule agonists: qHTS cell viability counter screen in human keratinocytes (AID 1919968; active means well fitted curve in the direction sought with a large enough effect in the repeat runs; an effect the other way counts as inactive or inconclusive; further: nearly all actives have a fitted effect of over 55% in size; further: potency means the concentration at half of the fitted maximal effect)
Summary of the method: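 Stably transfected HaCaT (KeratinoSens), 1,500/well. Test agents in DMSO were applied for 23 h, 37 C/5% CO2. CellTiter-Fluor was incubated 1 h before the fluorescence read.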

[2] = target: KiSS-1 receptor (Homo sapiens) (UniProt Q969F8); assay: Human kisspeptin (KISS1R) small molecule agonists, calcium flux assay in KISS1R-HEK293 cells (AID 1920064; active means well fitted curve in the direction sought with a large enough effect in the repeat runs; an effect the other way counts as inactive or inconclusive)
Summary of the method: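 After overnight (18 h) culture at 37 C/5% CO2, human KISS1R-HEK293 cells received calcium dye for 1 h, then test compound; emission at 540 nm (excitation 480 nm) was tracked for 3 min.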

[3] = G protein-coupled receptor (GPCR) small molecule agonists, calcium flux assay: HEK293 wild type cell line counter screen (AID 1920065)
Summary of the method: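 Following 18 h incubation at 37 C/5% CO2, plates got calcium dye for 1 h; compounds, ATP or DMSO were then pinned in and fluorescence followed kinetically (480/540 nm).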

[4] = p53 small molecule agonists, cell-based qHTS assay with human liver microsomes (AID 1963577);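 further: p53 response element beta-lactamase reporter cells with liver microsomes plus NADPH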
Summary of the method: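 Reporter activation was measured by LiveBLAzer fluorescence intensity in p53RE-bla cells, which had been exposed to compounds for 16 h at 37 C alongside 0.5 mg/mL human liver microsomes and 0.5 mg/mL NADPH (final concentrations).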

[5] = p53 small molecule agonists, cell-based qHTS assay with rat liver microsomes (AID 1963578)
Summary of the method: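 Compound in DMSO added to p53RE-bla cells 5 h post-plating; rat microsomes/NADPH 0.5 mg/mL final; 16 h, 37 C; LiveBLAzer 2 h RT.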

[6] = p53 small molecule agonists, cell-based qHTS assay with human liver microsomes: qHTS cell viability counter screen (AID 1963579); further: nearly all actives have a fitted effect of over 45% in size
Summary of the method: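 HLM-supplemented (0.5 mg/mL final) and NADPH-supplemented (0.5 mg/mL final) p53RE-bla cultures, 4,000 cells per well, were dosed with compounds in DMSO for 16 h at 37 C; luminescent ATP detection (CellTiter-Glo, 30 min, room temperature) quantified surviving cells.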

[7] = p53 small molecule agonists, cell-based qHTS assay with rat liver microsomes: qHTS cell viability counter screen (AID 1963580); further: nearly all actives have a fitted effect of over 45% in size
Summary of the method: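 After the beta-lactamase ratio was read, CellTiter-Glo was added to the same wells and luminescence measured at 30 min; cells had been treated 16 h at 37 C with compounds, rat liver microsomes and NADPH (0.5 mg/mL final each).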

[8] = p53 small molecule agonists, cell-based qHTS assay (AID 1963582; active means well fitted activation curve with a large enough effect in the signal ratio in the repeat runs, not every such curve was filed as active; the % refers to the signal ratio)
Summary of the method: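 Measured: fluorescence from cleaved LiveBLAzer substrate. System: p53RE-bla cells, 16 h compound treatment at 37 C, 2 h substrate step at room temperature.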

[9] = target: 5-hydroxytryptamine receptor 2A (Homo sapiens) (UniProt P28223); assay: 5-hydroxytryptamine receptor 2A (HTR2A) small molecule antagonists, cell-based qHTS assay (AID 1963586); further: nearly all actives have a fitted effect of over 45% in size
Summary of the method: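 CHO cells stably expressing human HTR2A were plated for 18 h at 37 C, then loaded with calcium dye for 1 h. Compounds were preincubated 5 min at room temperature before DOI (4 nM solution) was added. Kinetic fluorescence was read for 3 min.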

[10] = target: 5-hydroxytryptamine receptor 2A (Homo sapiens) (UniProt P28223); assay: 5-hydroxytryptamine receptor 2A (HTR2A) small molecule agonists, cell-based qHTS assay (AID 1963587); further: nearly all actives have a fitted effect of over 30% in size
Summary of the method: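 CHO cells stably expressing human HTR2A, plated 18 h, loaded with calcium dye 1 h at 37 C. Agonist mode: compounds added and intracellular calcium fluorescence recorded kinetically for 2 min at 1 sec intervals.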

[11] = target: Muscarinic acetylcholine receptor M1 (Homo sapiens) (UniProt P11229); assay: Cholinergic receptor muscarinic 1 (CHRM1) small molecule antagonists, cell-based qHTS assay (AID 1963588); further: nearly all actives have a fitted effect of over 40% in size
Summary of the method: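 Compounds were tested at 15 concentrations in three independent runs. Dye-loaded CHRM1-CHO cells were exposed 5 min at room temperature before stimulation by acetylcholine added at 50nM. Intracellular calcium was read kinetically on FDSS for 3 min.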

[12] = target: Muscarinic acetylcholine receptor M1 (Homo sapiens) (UniProt P11229); assay: Cholinergic receptor muscarinic 1 (CHRM1) small molecule agonists, cell-based qHTS assay (AID 1963589); further: nearly all actives have a fitted effect of over 35% in size
Summary of the method: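 Kinetic fluorescence (1 s intervals) of calcium-sensitive dye in human M1 CHO cells after compound addition; cells pre-incubated 18 h at 37 C/5% CO2 and dye-loaded 1 h.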

[13] = cAMP Responsive Elements (CRE) small molecule agonists, cell-based qHTS assay (AID 1963590)
Summary of the method: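 Test agents in DMSO were incubated 3 h at 37 C/5% CO2 with CRE-bla HEK 293T cells seeded 18 h earlier; LiveBLAzer B/G FRET substrate was added and read after 2 h at room temperature.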

[14] = cAMP Responsive Elements (CRE) small molecule antagonists, cell-based qHTS assay (AID 1963591; active means well fitted inhibition curve with a large enough effect in the signal ratio in the repeat runs, not every such curve was filed as active; the % refers to the signal ratio)
Summary of the method: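 Reporter line CRE-bla HEK 293T in dialyzed-FBS DMEM; cells preincubated 18 h, treated 3 h with compound plus NKH477 (0.25 uM final); LiveBLAzer FRET, 2 h RT.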

[15] = target: Beta-2 adrenergic receptor (Homo sapiens) (UniProt P07550); assay: Adrenergic beta2 receptor (ADRB2) small molecule antagonists, cell-based qHTS assay (AID 1963592); further: series mostly up to about 92 µM; nearly all actives have a fitted effect of over 50% in size
Summary of the method: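 Assay format: CHO-ADRB2 cells, 18-20hr seeding at 37C/5% CO2, then compound plus 1nM isoproterenol agonist mix for 0.5hr RT. Homogeneous time-resolved fluorescence cAMP detection after 1hr, expressed as 665/615 nm ratio.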

[16] = target: Beta-2 adrenergic receptor (Homo sapiens) (UniProt P07550); assay: Adrenergic beta2 receptor (ADRB2) small molecule agonists, cell-based qHTS assay (AID 1963593);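 further: CHO cells stably overexpressing human ADRB2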
Summary of the method: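 CHO cells stably over-expressing ADRB2 were plated overnight at 37C, then dosed with compounds plus a stimulation mix containing 100uM IBMX and 25uM Ro-20-1724 for 0.5hr at room temperature. cAMP was measured by HTRF competition, 1hr.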

[17] = target: D(2) dopamine receptor (Homo sapiens) (UniProt P14416); assay: Dopamine D2 receptor (DRD2) small molecule agonists, cell-based qHTS assay (AID 1963594); further: nearly all actives have a fitted effect of over 35% in size
Summary of the method: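 HEK293 cells stably expressing human DRD2, pre-treated with PDE inhibitor Ro20-1724 (0.1 mM final) and compound 10 min at room temperature, then stimulated with NKH477 (200nM […]) for 30 min. cAMP read by HTRF (665/620 nm).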

[18] = target: D(2) dopamine receptor (Homo sapiens) (UniProt P14416); assay: Dopamine D2 receptor (DRD2) small molecule antagonists, cell-based qHTS assay (AID 1963595; active means well fitted inhibition curve with a large enough effect in the signal ratio in the repeat runs, with a control signal flat; the % refers to the signal ratio)
Summary of the method: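 HEK293 cells stably expressing DRD2, preincubated with 0.1 mM Ro20-1724 and compounds 10 min, were stimulated with 200 nM NKH477 plus 12 nM quinpirole for 30 min at room temperature; cAMP measured by HTRF (665/620 nm).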

[19] = p53 small molecule agonists, cell-based qHTS assay: qHTS cell viability counter screen (AID 1963581); further: nearly all actives have a fitted effect of over 45% in size
Summary of the method: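 qHTS counter screen: 16 h compound exposure at 37 C of p53RE-bla HCT-116 cells (4,000 per well, seeded 5 h prior), cell viability by ATP luminescence.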

Measured: Potency

Chain of 5-hydroxytryptamine receptor 2A (Homo sapiens) (P28223 whole entry, looked up): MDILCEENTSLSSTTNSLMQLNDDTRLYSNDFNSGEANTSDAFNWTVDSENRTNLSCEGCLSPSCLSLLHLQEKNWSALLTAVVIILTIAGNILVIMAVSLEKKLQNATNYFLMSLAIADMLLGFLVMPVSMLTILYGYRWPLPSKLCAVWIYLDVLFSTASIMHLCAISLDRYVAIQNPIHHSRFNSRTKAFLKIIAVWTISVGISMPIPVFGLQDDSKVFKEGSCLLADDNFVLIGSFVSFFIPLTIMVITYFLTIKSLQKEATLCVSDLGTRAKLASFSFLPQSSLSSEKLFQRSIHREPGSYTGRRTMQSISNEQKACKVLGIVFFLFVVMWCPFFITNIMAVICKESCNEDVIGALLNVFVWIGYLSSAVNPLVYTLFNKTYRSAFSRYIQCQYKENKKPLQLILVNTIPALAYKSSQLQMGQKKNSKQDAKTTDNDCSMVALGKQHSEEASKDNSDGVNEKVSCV
Chain of D(2) dopamine receptor (Homo sapiens) (P14416 whole entry, looked up): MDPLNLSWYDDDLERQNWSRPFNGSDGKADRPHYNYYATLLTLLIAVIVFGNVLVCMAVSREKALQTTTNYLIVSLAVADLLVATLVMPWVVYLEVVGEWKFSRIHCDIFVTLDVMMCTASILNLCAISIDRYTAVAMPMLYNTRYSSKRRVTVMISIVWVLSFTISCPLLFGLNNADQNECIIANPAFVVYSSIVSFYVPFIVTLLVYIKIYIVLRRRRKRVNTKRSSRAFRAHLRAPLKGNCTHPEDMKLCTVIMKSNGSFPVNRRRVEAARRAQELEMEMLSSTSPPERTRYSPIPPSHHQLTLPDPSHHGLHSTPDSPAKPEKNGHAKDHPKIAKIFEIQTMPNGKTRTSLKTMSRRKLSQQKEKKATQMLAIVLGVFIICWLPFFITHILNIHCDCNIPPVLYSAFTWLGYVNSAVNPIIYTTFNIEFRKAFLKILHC
Chain of Muscarinic acetylcholine receptor M1 (Homo sapiens) (P11229 whole entry, looked up): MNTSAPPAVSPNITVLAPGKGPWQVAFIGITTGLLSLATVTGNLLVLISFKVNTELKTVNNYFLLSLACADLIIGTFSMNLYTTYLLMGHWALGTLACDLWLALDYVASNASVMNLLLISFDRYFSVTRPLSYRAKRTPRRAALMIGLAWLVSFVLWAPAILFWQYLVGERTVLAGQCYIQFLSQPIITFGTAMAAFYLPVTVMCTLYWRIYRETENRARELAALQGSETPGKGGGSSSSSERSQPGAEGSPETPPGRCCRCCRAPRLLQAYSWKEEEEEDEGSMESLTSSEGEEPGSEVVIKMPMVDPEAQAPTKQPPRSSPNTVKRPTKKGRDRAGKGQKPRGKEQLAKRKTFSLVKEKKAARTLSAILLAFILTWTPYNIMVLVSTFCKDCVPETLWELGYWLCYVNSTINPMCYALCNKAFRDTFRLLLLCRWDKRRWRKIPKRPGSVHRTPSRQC
Chain of KiSS-1 receptor (Homo sapiens) (Q969F8 whole entry, looked up): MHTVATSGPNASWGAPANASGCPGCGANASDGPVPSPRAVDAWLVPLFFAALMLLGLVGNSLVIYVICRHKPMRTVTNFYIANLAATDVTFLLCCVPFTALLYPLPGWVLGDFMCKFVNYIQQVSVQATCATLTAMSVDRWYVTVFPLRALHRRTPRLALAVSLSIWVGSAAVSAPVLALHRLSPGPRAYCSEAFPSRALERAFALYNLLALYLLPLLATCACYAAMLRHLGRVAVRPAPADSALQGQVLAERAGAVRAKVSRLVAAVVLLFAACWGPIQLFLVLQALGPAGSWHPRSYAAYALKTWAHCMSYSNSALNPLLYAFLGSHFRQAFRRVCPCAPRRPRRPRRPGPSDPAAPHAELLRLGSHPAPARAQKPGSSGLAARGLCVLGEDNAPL
Chain of Beta-2 adrenergic receptor (Homo sapiens) (P07550 whole entry, looked up): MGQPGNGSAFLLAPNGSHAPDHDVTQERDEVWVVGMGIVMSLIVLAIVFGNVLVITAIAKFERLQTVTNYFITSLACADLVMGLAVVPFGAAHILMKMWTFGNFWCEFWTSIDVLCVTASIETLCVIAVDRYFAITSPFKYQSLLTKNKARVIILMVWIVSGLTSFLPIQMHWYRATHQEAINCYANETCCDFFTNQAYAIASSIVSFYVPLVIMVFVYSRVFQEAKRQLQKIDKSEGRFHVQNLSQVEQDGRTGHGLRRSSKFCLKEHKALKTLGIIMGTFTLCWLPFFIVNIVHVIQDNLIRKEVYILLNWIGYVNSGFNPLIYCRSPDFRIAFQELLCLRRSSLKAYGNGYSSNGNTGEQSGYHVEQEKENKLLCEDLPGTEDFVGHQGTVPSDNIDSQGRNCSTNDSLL

CC(=O)N(CC(O)CO)c1c(I)c(C(=O)NCC(O)CO)c(I)c(C(=O)NCC(O)CO)c1I (stereo unspecified)
not listed: [19]
inactive: all other assays above

CNCCCC12CCC(c3ccccc31)c1ccccc12
active: [1] 54.5 µM
not listed: [4] | [9] | [10] | [11] | [12] | [15] | [16]
inactive: all other assays above

CCCCCCCCCOCC1CO1 (stereo unspecified)
not listed: [7] | [12] | [16]
inactive: all other assays above

Cn1cnc([N+](=O)[O-])c1Sc1ncnc2nc[nH]c12
not listed: [6] | [8] | [9] | [10] | [11] | [12] | [13] | [16]
inactive: all other assays above

CC(=O)OCc1ccccc1
not listed: [4] | [5] | [8] | [11]
inactive: all other assays above

CCC(COC(=O)CCS)(COC(=O)CCS)COC(=O)CCS
not listed: [5] | [10] | [16] | [18]
inactive: all other assays above

CCCCc1ccc(Cl)cc1
not listed: [4] | [7] | [16]
inactive: all other assays above

CCCOC(C)=O
not listed: [5]
inactive: all other assays above

CCN(CCO)c1cccc(C)c1
not listed: [16] | [19]
inactive: all other assays above

CCCCCCCC(=O)[O-].CCCCCCCC(=O)[O-].[Zn+2]
not listed: [5]
inactive: all other assays above

CN(C)c1ccc(C(=N)c2ccc(N(C)C)cc2)cc1
active: [1] 24 µM and 23.4 µM
not listed: [5] | [8] | [10] | [11] | [13]
inactive: all other assays above

C[N+](C)(C)CC[N+]1(C)Cc2c(Cl)c(Cl)c(Cl)c(Cl)c2C1
not listed: [4] | [10]
inactive: all other assays above

Cc1oc(C)c(C(=O)Nc2ccccc2)c1C
not listed: [19]
inactive: all other assays above

CC(=O)OC[C@H]1O[C@@H](OC(C)=O)[C@H](OC(C)=O)[C@@H]1OC(C)=O
not listed: [5] | [14]
inactive: all other assays above

C=CCOCC(O)CO (stereo unspecified)
not listed: [5] | [12]
inactive: all other assays above

CCN(CC)c1ccc(C(=O)c2ccccc2C(=O)O)c(O)c1
not listed: [4] | [5] | [7] | [8] | [13] | [14] | [16]
inactive: all other assays above

CNCCO
not listed: [3] | [7] | [8] | [10]
inactive: all other assays above
